{"source": "the supplement of paper PMC11577813", "about": "“Eurasian spruce bark beetle detects lanierone using a highly expressed specialist odorant receptor, present in several functional sensillum types” (BMC Biology, 2024)", "tested_on": "lanierone-responsive B-neuron OSN class (ItypOR36)", "experiment": "net action potential response of lanierone B-neuron (blank-subtracted) (spikes/s (Hz)); higher = stronger excitation", "conditions": "10 µg on filter paper, neuron: B neuron (small spike amplitude)", "protocol": "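Single sensillum recordings from antennal olfactory sensilla of live adult Ips typographus. Each compound was 10 µg in paraffin oil, delivered as a 0.5 s puff. Net response = spikes in the first 0.5 s of response minus the 0.5 s pre-stimulus count, doubled to give Hz, with blank response subtracted. Values are for the small-spike lanierone-responsive B-neuron (putatively expressing ItypOR36), recorded in sensilla co-housing the A-neuron class; N = 1-4, averaged.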", "key": {"[1]": {"conditions": "co-localized A-neuron class: (4S)-cis-verbenol"}, "[2]": {"conditions": "co-localized A-neuron class: (5S,7S)-trans-conophthorin"}, "[3]": {"conditions": "co-localized A-neuron class: (+)-isopinocamphone"}, "[4]": {"conditions": "co-localized A-neuron class: (+)-trans-4-thujanol"}, "[5]": {"conditions": "co-localized A-neuron class: ipsdienol"}, "[6]": {"conditions": "co-localized A-neuron class: myrcene"}, "[7]": {"conditions": "co-localized A-neuron class: p-cymene"}}, "note": "± gives the standard deviation of the averaged measurements.", "data": [{"smiles": "COc1ccc(C)cc1", "note": "[4-Methyl anisole]", "values": [{"measurement": "net action potential response", "setting": "[1]", "value": "-1.33 ± 8.3"}, {"measurement": "net action potential response", "setting": "[2]", "value": "2 ± 3.5"}, {"measurement": "net action potential response", "setting": "[3]", "value": "2.67 ± 1.1"}, {"measurement": "net action potential response", "setting": "[4]", "value": "-2 ± 6.7"}, {"measurement": "net action potential response", "setting": "[5]", "value": "0.667 ± 10"}, {"measurement": "net action potential response", "setting": "[6]", "value": -8}, {"measurement": "net action potential response", "setting": "[7]", "value": "-2.67 ± 3.1"}]}, {"smiles": "C[C@@H]1C(=O)C[C@H]2C[C@@H]1C2(C)C", "note": "[(+)-Isopinocamphone]", "values": [{"measurement": "net action potential response", "setting": "[1]", "value": "-0.667 ± 17"}, {"measurement": "net action potential response", "setting": "[2]", "value": "1.33 ± 5"}, {"measurement": "net action potential response", "setting": "[3]", "value": "-5.33 ± 3.1"}, {"measurement": "net action potential response", "setting": "[4]", "value": "1 ± 2.6"}, {"measurement": "net action potential response", "setting": "[5]", "value": "-2 ± 2"}, {"measurement": "net action potential response", "setting": "[6]", "value": -2}, {"measurement": "net action potential response", "setting": "[7]", "value": "-0.667 ± 3.1"}]}, {"smiles": "CC(C)[C@@]12CC[C@@](C)(O)[C@@H]1C2", "note": "[(+)-trans-4-Thujanol]", "values": [{"measurement": "net action potential response", "setting": "[1]", "value": "-3.33 ± 4.2"}, {"measurement": "net action potential response", "setting": "[2]", "value": "0 ± 5.9"}, {"measurement": "net action potential response", "setting": "[3]", "value": "0.667 ± 1.1"}, {"measurement": "net action potential response", "setting": "[4]", "value": "-6.5 ± 5.5"}, {"measurement": "net action potential response", "setting": "[5]", "value": "-0.667 ± 2.3"}, {"measurement": "net action potential response", "setting": "[6]", "value": 2}, {"measurement": "net action potential response", "setting": "[7]", "value": "-1.33 ± 3.1"}]}, {"smiles": "CCCCCCO", "note": "[1-Hexanol]", "values": [{"measurement": "net action potential response", "setting": "[1]", "value": "-0.667 ± 3.1"}, {"measurement": "net action potential response", "setting": "[2]", "value": "0.5 ± 3.4"}, {"measurement": "net action potential response", "setting": "[3]", "value": "-1.33 ± 1.1"}, {"measurement": "net action potential response", "setting": "[4]", "value": "0 ± 1.6"}, {"measurement": "net action potential response", "setting": "[5]", "value": "2 ± 2"}, {"measurement": "net action potential response", "setting": "[6]", "value": -6}, {"measurement": "net action potential response", "setting": "[7]", "value": "-2.67 ± 6.1"}]}, {"smiles": "CC1(C)C2CC=C(CO)C1C2", "note": "(racemic) [(±)-Myrtenol]", "values": [{"measurement": "net action potential response", "setting": "[1]", "value": "-0.667 ± 3.1"}, {"measurement": "net action potential response", "setting": "[2]", "value": "2.5 ± 6"}, {"measurement": "net action potential response", "setting": "[3]", "value": "-1.33 ± 3.1"}, {"measurement": "net action potential response", "setting": "[4]", "value": "0 ± 2.3"}, {"measurement": "net action potential response", "setting": "[5]", "value": "-2 ± 14"}, {"measurement": "net action potential response", "setting": "[6]", "value": -6}, {"measurement": "net action potential response", "setting": "[7]", "value": "0 ± 2"}]}, {"smiles": "CCCCCC=O", "note": "[Hexanal]", "values": [{"measurement": "net action potential response", "setting": "[1]", "value": "0.667 ± 3.1"}, {"measurement": "net action potential response", "setting": "[2]", "value": "-0.667 ± 1.1"}, {"measurement": "net action potential response", "setting": "[3]", "value": "-1.33 ± 9"}, {"measurement": "net action potential response", "setting": "[4]", "value": "-3 ± 2.6"}, {"measurement": "net action potential response", "setting": "[5]", "value": "-3.33 ± 4.2"}, {"measurement": "net action potential response", "setting": "[6]", "value": 2}, {"measurement": "net action potential response", "setting": "[7]", "value": "3.33 ± 4.6"}]}]}
